Sampled rows, rich in hits. Any-hit rate of the full collection: about 1.7%.
LYP act: LYP phosphatase activators, primary screen, biochemical, DiFMUP fluorescence, 2 µM; recombinant LYP; 0 = plate median, 100 = signal doubled; 0.11% of 96,000 active; activation, % at 2 µM;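 active means activation at 2 µM above a set limit, the mean plus 5 SD, cut at about 37% in these data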
Target sequence (Q9Y2R2 whole entry, looked up): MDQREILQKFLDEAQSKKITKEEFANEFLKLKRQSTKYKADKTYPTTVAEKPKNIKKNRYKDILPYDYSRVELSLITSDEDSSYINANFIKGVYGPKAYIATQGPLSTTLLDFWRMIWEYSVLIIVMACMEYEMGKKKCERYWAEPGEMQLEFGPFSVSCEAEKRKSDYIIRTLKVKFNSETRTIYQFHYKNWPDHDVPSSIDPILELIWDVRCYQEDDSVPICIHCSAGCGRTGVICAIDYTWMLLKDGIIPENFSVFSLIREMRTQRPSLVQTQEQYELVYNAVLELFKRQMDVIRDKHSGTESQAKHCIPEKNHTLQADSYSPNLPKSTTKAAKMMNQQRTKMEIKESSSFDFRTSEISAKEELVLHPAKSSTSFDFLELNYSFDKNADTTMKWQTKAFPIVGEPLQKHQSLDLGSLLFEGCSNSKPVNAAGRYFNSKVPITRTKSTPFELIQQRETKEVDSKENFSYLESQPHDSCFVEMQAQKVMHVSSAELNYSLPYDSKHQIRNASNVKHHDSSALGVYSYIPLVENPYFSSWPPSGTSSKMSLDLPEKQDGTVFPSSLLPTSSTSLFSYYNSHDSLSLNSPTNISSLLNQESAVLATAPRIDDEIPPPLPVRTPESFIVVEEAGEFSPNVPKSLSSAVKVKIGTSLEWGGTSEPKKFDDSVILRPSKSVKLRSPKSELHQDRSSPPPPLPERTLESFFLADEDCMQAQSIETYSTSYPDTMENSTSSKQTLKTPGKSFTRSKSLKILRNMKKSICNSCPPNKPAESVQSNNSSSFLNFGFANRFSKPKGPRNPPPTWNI
LYP inh 2: PTPN22 phosphatase inhibitors, primary screen, biochemical, DiFMUP fluorescence, 2 µM; Tyrosine-protein phosphatase non-receptor type 22 (Homo sapiens), Q9Y2R2; recombinant LYP catalytic domain; inhibition, % at 2 µM; 0.21% of 96,000 active; AID 640, 2007;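 active means inhibition at 2 µM at or above a set limit, the screen mean plus 3 SD, cut at about 24% in these data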;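 further: 0% = DMSO with enzyme and 100% = enzyme fully blocked by orthovanadate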
Measles CPE: compounds protecting cells from measles virus cytopathic effect, primary screen, measles RdRp inhibitor project, single point, MLSMR library, absorbance. Measles virus-infected cells, CPE protection. 1.5% of 140,000 active. protection (pct of control), % at 4 µM; in the data active means protection mostly above about 24%, no sharp cut-off; inactive means mostly below about 26%
* marks the source's active call; other numbers are inactive results; . = not tested or not shown.

SMILES	LYP act	LYP inh 2	Measles CPE
Cc1c(NC(=O)c2cc(C(C)C)on2)c(=O)n(-c2ccccc2)n1C	-2.1	1.7	1.2
Cc1nc2c(c(=O)n1CCC1=CCCCC1)c1nc3ccccc3nc1n2/N=C/c1ccccc1	-38.6	38.7*	-0.9
Cc1cc([N+](=O)[O-])ccc1NC(=O)Cc1ccc(F)cc1	.	.	52.8*
CC1=C(C(N)=O)C(c2ccccn2)n2nc(SCc3ccccc3Cl)nc2N1 (stereo not given)	7.7	-9.6	3.0
COc1ccc(CCNC(=O)CN2CCCc3ccccc32)cc1OC	2.8	-2.5	44.8*
Cc1cc(SCC#N)n2nc(C)c(-c3ccccc3)c2n1	9.2	-12.0	14.4
O=C(Nc1ccc(Cl)c(Cl)c1)N1CCC(N2CCCCC2)CC1	-0.5	-1.0	61.0*
Nn1cnnc1N/N=C/c1cc(Br)cc(Br)c1O	-23.5	27.5*	1.3
O=C(CCc1ccccc1)Nc1ccc(NC(=O)c2ccco2)cc1	11.6	-15.3	0.2
CCOC(=O)c1ccc(NC(=O)Cn2cccc2)cc1	-6.9	5.8	1.5
Cc1ccc(S(=O)(=O)Oc2ccc3c(c2)O/C(=C\c2cccnc2)C3=O)cc1	-15.5	16.9	33.1*
CCC1(C)Cc2c(sc(NC(=O)CCC(=O)O)c2C#N)CO1 (stereo not given)	9.5	-12.5	4.8
CCCCSc1ccc2nc(-c3ccc(C#N)cc3)cn2c1	-0.7	5.9	43.3*
CCN=C1Sc2nc3ccc(OCC)cc3cc2CN1CCOC	4.0	-5.4	8.5
CCc1cc(C(=O)OC)c(NC(=O)CC2NCCNC2=O)s1 (stereo not given)	-14.7	15.2	1.1
Cc1cc(SCC(=O)c2ccc3c(c2)OCO3)nc2ccccc12	4.3	-1.8	30.7*
COc1ccc2c(C)cc(Sc3nnnn3-c3ccccc3)nc2c1	.	.	53.4*
Cc1cc(C)n(CCc2nc3c4ccccc4n(CC#N)c(=O)n3n2)n1	-3.6	2.9	25.6
COc1ccc(N2CCN(C(CNC(=O)OCc3ccccc3)c3ccco3)CC2)cc1 (stereo not given)	.	.	4.2
Cn1c(=O)c2c(SCc3ccccn3)nc(C3CC3)nc2n(C)c1=O	.	.	2.2
CC(=O)Nc1cccc(-c2csc(NCc3ccco3)n2)c1	-1.2	0.6	27.2*
COc1ccccc1C1N(c2ccc(Cl)cc2)C(=O)C2CCCN21 (stereo not given)	5.0	-7.7	6.2
Cc1cccc(NC(=O)C2Cc3ccccc3CN2C(=O)OCc2ccccc2)c1C (stereo not given)	.	.	23.6
COCc1nnc(NC(=O)CSc2ccc(C)cc2)s1	-5.1	4.4	23.2*
CC(C)n1c(SCC(=O)Nc2ccccc2)nc2c1c(=O)n(C)c(=O)n2C	1.4	-0.8	30.0
SMILES	LYP act	LYP inh 2	Measles CPE
Cc1ccc(O)c(C(CC(=O)N2CCCC2)c2ccccc2)c1 (stereo not given)	.	.	29.4*
CC(=O)c1ccc(-n2nnnc2SCC(=O)NNC(=O)c2ccco2)cc1	2.1	0.4	4.1
O=C(NCCc1ccccc1)C1CCN(S(=O)(=O)c2cccc3nsnc23)CC1	3.3	-5.7	49.1*
CCN(C(=O)c1coc(=O)c(Br)c1)c1ccc2c(c1)OCO2	-2.1	-0.6	27.4
O=C(CCN1CCOCC1)Nc1ccccc1	4.5	-2.4	2.3
COc1ccc(/C=N/c2oc(-c3ccccc3)cc2C#N)cc1	5.0	-0.8	9.5
C=CCn1c(CNC(=O)c2cccs2)nnc1SCC(=O)Nc1ccc(C(=O)O)cc1	0.9	2.0	5.5
O=C(c1ccc(Br)o1)N1CCN(c2ccc3nnc(-c4ccc(F)cc4)n3n2)CC1	-2.4	2.5	3.2
CCCCNC(=O)C(Sc1ccccc1)c1ccccc1 (stereo not given)	.	.	8.1
O=C(Nc1ccncc1)C1COc2ccccc2O1 (stereo not given)	32.4	-34.7	15.8
CC(NS(=O)(=O)c1ccc(Br)cc1)C(c1cccs1)N1CCN(C)CC1 (stereo not given)	.	.	27.3*
CNC(=S)NNC(=O)CCn1nc(C)c(Br)c1C	1.8	1.0	20.2
CC(C)(C)c1ccc(C(=O)NNC(=O)c2ccccc2Br)cc1	-6.5	11.5	5.0
O=C(CCc1ccccc1)Nc1ccc(NC(=O)c2ccco2)nc1	6.8	-6.7	25.4*
Cc1c([N+](=O)[O-])c(C(=O)N2CCCC2)nn1C	3.3	-0.2	68.8*
CCn1c(=O)cc(OCC(=O)NCc2ccc(C)o2)c2ccccc21	4.8	-1.9	15.7
Cc1ccc(Cl)cc1NC(=O)Cn1cccc1	4.0	-6.5	70.3*
CCCn1cc(SCC(=O)Nc2ccc3c(c2)OCO3)c2ccccc21	1.2	-3.5	13.6
O=C(CN1CCCCCC1)Nc1cccc(Br)c1	0.7	2.6	2.4
CC(=O)c1c(OC(=O)c2ccco2)c2ccccc2n1C	-9.0	6.7	13.9
Oc1ccc(-c2csc(NCc3ccco3)n2)cc1	-2.1	-0.9	9.2
Cc1cccc(NC(=O)CSc2nc(N)cc(N)n2)c1	14.6	-20.6	13.0
COc1ccc(OC)c(C2C(C(=O)c3sc(C)nc3C)=C(O)C(=O)N2CCN2CCOCC2)c1 (stereo not given)	1.4	-2.5	3.5
COCCn1c(COc2ccc(C)cc2)nc2ccccc21	-8.4	6.5	5.8
O=C(NCCCN1CCOCC1)c1ccc(CS(=O)(=O)c2ccc(Br)cc2)o1	9.4	-11.9	2.9
SMILES	LYP act	LYP inh 2	Measles CPE
C#CC[N+](C)(C)CCCCCCCCCCCC	.	.	5.4
CCC1CCCCN1S(=O)(=O)c1ccc(S(=O)(=O)N(Cc2cccs2)C2CC2)cc1 (stereo not given)	-23.7	21.7	42.2*
Clc1cccc(Cl)c1Cn1cnc2c(N3CCCCCC3)ncnc21	2.4	-7.8	33.0*
Cc1ccsc1-c1ccnc(-n2cccc2)n1	3.7	-0.9	15.5
O=c1c2cccnc2[nH]c(=S)n1CCCN1CCN(c2ccc(F)cc2)CC1	-6.4	12.0	15.6
Cc1ccnc(NC(=O)CCC(=O)N(CC(=O)NCc2ccccc2)c2ccc3c(c2)OCO3)c1	0.4	-3.4	4.6
Cc1cc(C)cc(NC(=O)CSc2nnc(CNC(=O)c3cccs3)o2)c1	1.7	1.3	1.9
Cc1ccc(-c2noc(-c3ccccc3Br)n2)cc1	-3.3	2.7	5.2
Cc1cc(/C=C(\C#N)C(N)=O)c(C)n1-c1ccc(N2CCOCC2)c([N+](=O)[O-])c1	.	.	3.6
O=C(O)c1[nH]c2ccc(Cl)cc2c1CC(=O)N1CCN(C(=O)c2ccco2)CC1	3.2	-1.9	5.1
COC(=O)c1ccc2c(=O)n(-c3ccccc3)c(SCN3C(=O)c4ccccc4C3=O)nc2c1	.	.	5.0
COC(=O)c1nc(NC(=O)c2ccc(Br)cc2)n[nH]1	6.1	-6.7	3.6
CC(=O)c1c(OC(=O)c2ccc(C)cc2)c2ccccc2n1C	-2.1	4.5	71.2*
N#Cc1ccc(N2C(=O)[C@@H]3C(C(=O)C(c4ccccc4)c4ccccc4)=NN[C@@H]3C2=O)cc1	.	.	4.5
Cc1c(NC(=S)N/N=C\c2ccccc2O)c(=O)n(-c2ccccc2)n1C	.	.	54.9*
COc1cc(NC(=S)N2CCN(c3ccccn3)CC2)cc(OC)c1	.	.	30.7*
OCCNCCCCOc1ccc(OCc2ccccc2)cc1	.	.	5.3
CCOCCCn1c(C)nc2c(c1=O)c1nc3ccccc3nc1n2CCC1=CCCCC1	-13.4	12.9	2.3

Screening results deposited in PubChem BioAssay by several laboratories.
